Results taken from PubChem BioAssay.
For part of these data: Entries with a potency or affinity are not part of this list. Calls of active or inactive are those of the source.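 How the source made its calls, unless noted: active means hit in primary screen, with calcium signal over 5 SD above buffer well mean in both duplicates; inactive means the rest.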

How the values were obtained:
[1] = test system: TRPC4 beta (transient receptor potential cation channel C4), mouse; test: TRPC4 cation channel opening, retest – cell-based, Fluo4 calcium, HEK293 TRPC4beta/mu-opioid, duplicates, 10 µM, confirmation (AID 2426;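 active means fluorescence ratio normalized to control raised more than 50% in primary screen plus both repeat runs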;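 on activation: percent rise of integrated ratio over buffer wells lacking compound which define 0%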); settings: Fluo4 calcium fluorescence, at 10 µM; stronger effect = higher value
[2] = test system: transient receptor potential cation channel C4 beta (TRPC4), mouse; test: TRPC4 cation channel opening, second retest – cell-based, second round, Fluo4, HEK293 TRPC4beta/mu-opioid, 1 µM, confirmation (AID 2461;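 active means primary screen active and over 50% activation in each of two duplicate runs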;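 on activation: 0% = wells without test compound as baseline of integrated fluorescence ratio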); settings: Fluo4 calcium fluorescence, at 1 µM; stronger effect = higher value
[3] = test system: TRPC4 (transient receptor potential cation channel C4 beta), mouse; test: potentiation of DAMGO EC20 TRPC4 response – cell-based, second round, Fluo-4, HEK293 TRPC4beta/mu-opioid, 1 µM, confirmation (AID 2554;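 active means primary screen hit whose fluorescence ratio, in both repeats, exceeds the weak agonist control mean by 3 SD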); settings: DAMGO EC20, Fluo-4 calcium flux, at 1 µM; stronger effect = higher value
[4] = test system: TRPC4 beta (transient receptor potential cation channel C4), mouse; test: potentiation of DAMGO EC20 TRPC4 response – cell-based, Fluo-4, HEK293 TRPC4beta/mu-opioid, confirmation (AID 2555;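 active means primary screen hit whose calcium fluorescence ratio, in both repeats, exceeds the weak agonist control mean by 3 SD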); settings: DAMGO EC20, Fluo-4 calcium flux, at 10 µM; stronger effect = higher value
[5] = target: Short transient receptor potential channel 4 (Mus musculus) (UniProt Q9QUQ5); test: blockers of DAMGO-evoked TRPC4 calcium flux – cell-based, Fluo4, HEK293 TRPC4beta/mu-opioid, confirmation (AID 2636;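 active means calcium signal cut by more than 3 SD below the full-agonist control yet still positive, in both repeats and the earlier primary screen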); settings: at 10 µM; stronger effect = higher value
[6] = target: Short transient receptor potential channel 4 (Mus musculus) (UniProt Q9QUQ5); test: blockers of DAMGO-evoked TRPC4 calcium flux – cell-based, second round, Fluo4, HEK293 TRPC4beta/mu-opioid, 1 µM, confirmation (AID 2637;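 active means calcium signal ratio cut to more than 3 SD under the fully stimulated control mean yet still positive, in both repeats and the primary screen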); settings: at 1 µM; stronger effect = higher value
[7] = target: Short transient receptor potential channel 4 (Mus musculus) (UniProt Q9QUQ5); test: potentiation of DAMGO-evoked TRPC4 calcium signal – cell-based, HEK293 TRPC4/mu-opioid, Fluo-4 calcium, EC20 DAMGO, dose response (AID 434941;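 active means earlier screen potentiator hit that boosts the TRPC4 ion channel at some dose, with a dose response; inactive means no potentiation, no dose response, or not a prior hit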;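 further: calcium entry triggered by an EC20 dose of DAMGO at the co-expressed mu-opioid receptor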)
[8] = target: Short transient receptor potential channel 4 (Mus musculus) (UniProt Q9QUQ5); test: block of DAMGO-driven TRPC4 calcium entry – cell-based, HEK293 TRPC4/mu-opioid, Fluo-4 calcium, dose response (AID 434942;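 active means primary screen inhibitor hit that blocks the TRPC4 channel at some tested dose, yielding a dose curve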)
[9] = target: Short transient receptor potential channel 6 (Mus musculus) (UniProt Q61143); test: TRPC6 blockade by TRPC4 inhibitor hits – cell-based, HEK293, membrane potential dye, duplicate, selectivity assay for TRPC4 inhibitor project, confirmation (AID 434948;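 active means active in primary screen and both duplicates, each dropping signal beyond three positive-control SD with fluorescence still positive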); settings: HEK293 TRPC6, membrane potential dye fluorescence, at 10 µM, stimulated with maximal-effect acetylcholine; stronger effect = higher value
[10] = target: Short transient receptor potential channel 6 (Mus musculus) (UniProt Q61143); test: TRPC6 opening by TRPC4 activator hits – cell-based, HEK293, membrane potential dye, duplicate, selectivity assay for TRPC4 activator project, confirmation (AID 434950;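 active means membrane potential signal rise above negative control mean plus 3 SD in both duplicates, also active in the earlier TRPC4 screen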;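 on activation: 0% = buffer only wells and 100% = acetylcholine maximal-effect wells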); settings: HEK293 TRPC6, membrane potential fluorescence, at 10 µM; activation: stronger effect = higher value; outcome: activation
[11] = target: Short transient receptor potential channel 6 (Mus musculus) (UniProt Q61143); test: positive modulators of mouse TRPC6 channel – HEK293 cells, membrane potential dye, duplicate, selectivity assay for TRPC4 potentiator project, confirmation (AID 434952;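 active means compound raising the membrane signal above positive-control mean plus 3 SD in both repeats, and a primary screen hit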); settings: HEK293 TRPC6, membrane potential dye fluorescence, at 10 µM, maximal acetylcholine added after compound; stronger effect = higher value
[12] = target: Short transient receptor potential channel 4 (Mus musculus) (UniProt Q9QUQ5); test: calcium flux activators in TRPC4/5HT1a cells, counter-screen for TRPC4 activator project, cell-based, second counter screen, HEK293 TRPC4/5HT1a, Fluo-4 (AID 434977;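 active means calcium signal rise above buffer-control mean plus 5 SD in both duplicates, and also a hit in the primary screen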;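 on activation: plate controls were assay buffer for no effect and maximal serotonin response for full effect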); settings: Fluo-4 calcium flux, at 10 µM; stronger effect = higher value
[13] = serotonin-gated TRPC4 signal block – cell-based, second counter screen, HEK293 TRPC4/5HT1a, Fluo-4, counter-screen for TRPC4 inhibitor project, confirmation (AID 434978;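 active means primary screen active whose calcium signal fell more than 3 SD beyond the full-serotonin control mean in both duplicate plates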;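 further: serotonin given first at submaximal then at maximal dose after compound preincubation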); settings: Fluo-4 calcium flux, at 10 µM, serotonin added to trigger calcium flux; stronger effect = higher value
[14] = test system: TRPC4 (mouse), co-expressed with 5HT1a in HEK293; test: enhancement of serotonin-evoked TRPC4 response – cell-based, second counter screen, HEK293 TRPC4/5HT1a, Fluo-4, counter-screen for TRPC4 potentiator project, confirmation (AID 434979;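 active means signal rise over 3 SD above mean of control wells given weak agonist, in both repeats and first screen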); settings: Fluo-4 calcium flux, at 10 µM, serotonin added at its EC20 dose; stronger effect = higher value
[15] = nonspecific calcium rise without TRPC4 – cell-based, HEK293 mu-opioid receptor line, counter-screen for TRPC4 activator project, confirmation (AID 449723); settings: HEK293 mu-opioid cells, Fluo-4 calcium fluorescence, at 10 µM; stronger effect = higher value;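 further: counter screen cells carry the mu-opioid receptor alone and lack TRPC4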
[16] = nonspecific potentiation of DAMGO calcium response – cell-based, HEK293 mu-opioid receptor line, counter-screen for TRPC4 allosteric potentiator project, confirmation (AID 449724;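 active means calcium signal rise more than 3 SD above the low-dose agonist control mean, in both duplicate plates and the primary screen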); settings: HEK293 mu-opioid receptor cells, Fluo-4 calcium flux, at 10 µM, compound added before EC20 DAMGO stimulus; stronger effect = higher value

Short transient receptor potential channel 4 (Mus musculus), sequence (Q9QUQ5 whole entry, looked up): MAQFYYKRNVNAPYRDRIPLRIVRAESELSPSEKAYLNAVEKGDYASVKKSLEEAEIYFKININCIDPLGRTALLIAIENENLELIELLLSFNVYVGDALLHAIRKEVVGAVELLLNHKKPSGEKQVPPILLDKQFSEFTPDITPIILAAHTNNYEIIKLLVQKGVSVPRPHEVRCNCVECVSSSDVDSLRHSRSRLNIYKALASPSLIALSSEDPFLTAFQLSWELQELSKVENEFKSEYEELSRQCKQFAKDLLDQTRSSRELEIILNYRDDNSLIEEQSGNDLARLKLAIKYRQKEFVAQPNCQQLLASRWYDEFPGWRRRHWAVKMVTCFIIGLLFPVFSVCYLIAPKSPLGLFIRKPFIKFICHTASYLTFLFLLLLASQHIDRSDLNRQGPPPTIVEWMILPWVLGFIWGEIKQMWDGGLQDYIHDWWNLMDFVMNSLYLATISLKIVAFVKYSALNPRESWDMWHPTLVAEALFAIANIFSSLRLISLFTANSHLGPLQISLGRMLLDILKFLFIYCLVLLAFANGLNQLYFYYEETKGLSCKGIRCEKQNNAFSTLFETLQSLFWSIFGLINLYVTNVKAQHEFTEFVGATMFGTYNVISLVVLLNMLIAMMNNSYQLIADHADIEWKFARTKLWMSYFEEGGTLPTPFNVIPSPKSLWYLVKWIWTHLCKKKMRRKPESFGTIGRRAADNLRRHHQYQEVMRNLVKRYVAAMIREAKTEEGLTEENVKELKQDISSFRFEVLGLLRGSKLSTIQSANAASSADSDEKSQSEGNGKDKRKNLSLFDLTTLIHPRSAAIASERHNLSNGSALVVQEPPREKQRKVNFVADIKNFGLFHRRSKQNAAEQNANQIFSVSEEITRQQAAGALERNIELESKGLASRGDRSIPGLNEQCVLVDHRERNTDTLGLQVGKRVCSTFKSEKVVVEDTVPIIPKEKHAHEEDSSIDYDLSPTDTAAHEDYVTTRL
Short transient receptor potential channel 6 (Mus musculus), sequence (Q61143 whole entry, looked up): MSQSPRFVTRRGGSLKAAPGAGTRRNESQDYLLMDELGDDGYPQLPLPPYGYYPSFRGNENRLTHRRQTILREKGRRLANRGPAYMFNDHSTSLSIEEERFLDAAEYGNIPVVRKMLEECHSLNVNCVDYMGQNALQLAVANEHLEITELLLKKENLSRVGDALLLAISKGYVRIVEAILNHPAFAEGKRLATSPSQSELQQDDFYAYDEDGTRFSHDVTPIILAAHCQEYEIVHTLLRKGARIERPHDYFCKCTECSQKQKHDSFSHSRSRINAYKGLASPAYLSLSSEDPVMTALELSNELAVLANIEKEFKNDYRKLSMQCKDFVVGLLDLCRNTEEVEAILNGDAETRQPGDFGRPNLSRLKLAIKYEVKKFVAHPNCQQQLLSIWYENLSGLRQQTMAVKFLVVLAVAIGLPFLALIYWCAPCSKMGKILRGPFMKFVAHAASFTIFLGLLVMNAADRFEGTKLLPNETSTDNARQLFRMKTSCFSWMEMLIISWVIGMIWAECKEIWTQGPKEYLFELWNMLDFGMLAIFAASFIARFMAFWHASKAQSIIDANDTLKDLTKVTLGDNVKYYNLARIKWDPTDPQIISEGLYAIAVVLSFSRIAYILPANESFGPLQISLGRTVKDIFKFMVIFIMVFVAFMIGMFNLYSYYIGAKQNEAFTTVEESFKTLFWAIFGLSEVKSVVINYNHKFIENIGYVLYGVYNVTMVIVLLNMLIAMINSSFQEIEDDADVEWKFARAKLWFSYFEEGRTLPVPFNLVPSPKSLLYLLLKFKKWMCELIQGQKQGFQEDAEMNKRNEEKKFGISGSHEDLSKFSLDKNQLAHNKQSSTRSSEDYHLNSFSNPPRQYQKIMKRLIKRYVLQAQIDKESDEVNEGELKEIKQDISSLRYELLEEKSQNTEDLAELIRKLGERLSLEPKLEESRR

COc1ccc(C(=O)NC(=S)NNC(=O)c2c(-c3ccccc3)noc2C)cc1OC
active: activation [10] 39% | activation [12] 24.4%
inactive: outcome [1] | outcome [2] | outcome [3] | outcome [4] | outcome [5] | outcome [6] | outcome [7] | outcome [8] | outcome [9] | outcome [11] | outcome [13] | outcome [14] | outcome [15] | outcome [16]

Cc1ccc(C2(O)CN(c3ccccc3C)C3=[N+]2CCS3)cc1 (stereo not given)
active: activation [1] 87% | activation [2] 76% | activation [10] 43.5%
inactive: outcome [3] | outcome [4] | outcome [5] | outcome [6] | outcome [7] | outcome [8] | outcome [9] | outcome [11] | outcome [12] | outcome [13] | outcome [14] | outcome [15] | outcome [16]

CCn1c(N)[n+](CC(=O)Nc2ccc(SC(F)F)cc2)c2ccccc21
inactive: outcome [2] | outcome [3] | outcome [4] | outcome [5] | outcome [6] | outcome [7] | outcome [8] | outcome [9] | outcome [10] | outcome [11] | outcome [13] | outcome [14] | outcome [15] | outcome [16]
active: activation [1] 200% | activation [12] 10.3%

CCN(CC)CCCOc1ccc(Cl)c(Cl)c1
inactive: outcome [1] | outcome [2] | outcome [5] | outcome [6] | outcome [7] | outcome [8] | outcome [9] | outcome [11] | outcome [13] | outcome [15] | outcome [16]
active: potentiation [3] 31% | potentiation [4] 33% | activation [10] 48% | activation [12] 17.9% | potentiation [14] 21.3%

CC1(c2ccc(Cl)cc2Cl)OCC(Cn2ccnc2)O1 (stereo not given)
inactive: outcome [2] | outcome [3] | outcome [4] | outcome [5] | outcome [6] | outcome [7] | outcome [8] | outcome [9] | outcome [11] | outcome [13] | outcome [14] | outcome [15] | outcome [16]
active: activation [1] 89% | activation [10] 48.5% | activation [12] 19.9%

CC(NCCC1(Cc2ccccc2Cl)CCOC(C)(C)C1)c1cccs1 (stereo not given)
inactive: outcome [2] | outcome [3] | outcome [4] | outcome [5] | outcome [6] | outcome [7] | outcome [8] | outcome [9] | outcome [10] | outcome [11] | outcome [12] | outcome [13] | outcome [14] | outcome [15] | outcome [16]
active: activation [1] 89%

COc1ccc(C(CNC(=O)c2cccc(S(=O)(=O)NCc3ccccc3)c2)N(C)C)cc1 (stereo not given)
active: activation [1] 129% | activation [2] 61% | activation [10] 38%
inactive: outcome [3] | outcome [4] | outcome [5] | outcome [6] | outcome [7] | outcome [8] | outcome [9] | outcome [11] | outcome [12] | outcome [13] | outcome [14] | outcome [15] | outcome [16]

CCOC(=O)C1(Cc2cccc(F)c2)CCN(Cc2cnc(C)s2)CC1
inactive: outcome [1] | outcome [2] | outcome [3] | outcome [4] | outcome [5] | outcome [6] | outcome [7] | outcome [8] | outcome [9] | outcome [11] | outcome [12] | outcome [13] | outcome [14] | outcome [15] | outcome [16]
active: activation [10] 44%

CN(C)C(CNC(=S)Nc1cccc(Cl)c1)c1cccnc1 (stereo not given)
inactive: outcome [3] | outcome [4] | outcome [5] | outcome [6] | outcome [7] | outcome [8] | outcome [9] | outcome [10] | outcome [11] | outcome [12] | outcome [13] | outcome [14] | outcome [15] | outcome [16]
active: activation [1] 77% | activation [2] 110%

Cc1ccc(Sc2cc(C(=O)NCCN(C)C)c3ccccc3n2)cc1
active: activation [1] 91% | activation [12] 24.6%
inactive: outcome [2] | outcome [3] | outcome [4] | outcome [5] | outcome [6] | outcome [7] | outcome [8] | outcome [9] | outcome [10] | outcome [11] | outcome [13] | outcome [14] | outcome [15] | outcome [16]

CN1CCC(CNC(=O)Nc2ccccc2)(c2ccccc2)CC1
inactive: outcome [3] | outcome [4] | outcome [5] | outcome [6] | outcome [7] | outcome [8] | outcome [9] | outcome [10] | outcome [11] | outcome [12] | outcome [13] | outcome [14] | outcome [15] | outcome [16]
active: activation [1] 97% | activation [2] 52%

Cc1ccc(Cl)cc1NC(=O)CNCC(c1ccccc1)N(C)C (stereo not given)
active: activation [10] 47.5%
inactive: outcome [1] | outcome [2] | outcome [3] | outcome [4] | outcome [5] | outcome [6] | outcome [7] | outcome [8] | outcome [9] | outcome [11] | outcome [12] | outcome [13] | outcome [14] | outcome [15] | outcome [16]

COC(=O)C1=C(C)N(Cc2ccccc2)C(=NCCc2ccccn2)N[C@H]1c1cccc(F)c1
active: activation [1] 109% | activation [10] 77% | activation [12] 44.2%
inactive: outcome [2] | outcome [3] | outcome [4] | outcome [5] | outcome [6] | outcome [7] | outcome [8] | outcome [9] | outcome [11] | outcome [13] | outcome [14] | outcome [15] | outcome [16]

CCN(CC)CCSc1nc2ccc(OC)cc2[nH]1
inactive: outcome [3] | outcome [4] | outcome [5] | outcome [6] | outcome [7] | outcome [8] | outcome [9] | outcome [10] | outcome [11] | outcome [13] | outcome [14] | outcome [15] | outcome [16]
active: activation [1] 90% | activation [2] 60% | activation [12] 31.6%

COc1ccc(C2Nc3ccccc3C(=O)N2Cc2ccco2)cc1COc1ccc(NC(C)=O)cc1 (stereo not given)
active: activation [10] 29%
inactive: outcome [1] | outcome [2] | outcome [3] | outcome [4] | outcome [5] | outcome [6] | outcome [7] | outcome [8] | outcome [9] | outcome [11] | outcome [12] | outcome [13] | outcome [14] | outcome [15] | outcome [16]
